Drawing on PubChem BioAssay, this text covers composite z-score and z-score for five compounds.

A short description of assay [1]: anti-His antibody binders, primary screen, artefact control for SMM control protein annotation, biochemical, small-molecule microarray, 635 nm fluorescence (AID 1128).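 Note: score merges feature fluorescence with signal-to-noise for each printed compound spot.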 Conditions: anti-His Alexa647 antibody binding, higher = more signal.
Assay [2] relates to Human papillomavirus type 1a E7 protein (residues 1-88). Description: HPV1a E7 small-molecule binders, primary screen, biochemical, small-molecule microarray, residues 1-88, 635 nm (AID 1129). Particulars: small-molecule microarray binding, fluorescence 635 nm; higher = more signal.
In assay [3] the target is Focal adhesion kinase 1 (Homo sapiens) (UniProt Q05397). Description: small-molecule microarray binders of FAK, primary screen, biochemical, 635/667 nm fluorescence, BSA, DTT (AID 1130).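 Note: composite of spot emission at 667 nm and signal to noise over triplicate slides.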 Particulars: PTK2 binding, 635 nm fluorescence, higher = more signal.
Assay [4] concerns Fibrinogen (Alexa647-labelled). Nature of the assay: fibrinogen binders on compound microarrays, profiling panel, artefact control for SMM control-protein annotation, biochemical, small-molecule microarray, 635/667 nm fluorescence (AID 1131).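 Note: z-score merges 667 nm fluorescence with per-spot signal-to-noise over triplicate slides.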 Particulars: fibrinogen-A647 binding fluorescence, higher = more signal.
Assay [5] deals with Follistatin (Homo sapiens) (UniProt P19883). Nature of the assay: follistatin binders on small-molecule microarrays, primary screen, biochemical, small-molecule microarray, 635/667 nm fluorescence (AID 1132). Particulars: FST binding, 635 nm fluorescence, higher = more signal.
The target of assay [6] is Fibroblast growth factor 2 (Homo sapiens) (UniProt P09038). Nature of the assay: FGF2 binders on small-molecule microarrays, primary screen, biochemical, small-molecule microarray, 635/667 nm fluorescence (AID 1133). Conditions: small-molecule microarray binding, FGF2, fluorescence 635/667; higher = more signal.
The nature of assay [7]: mitochondrial membrane potential change in A549 cells, profiling panel, cell-based, JC-1 fluorescence, basal, 24 h, 100 nL (AID 1138).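 Note: A549 lung adenocarcinoma cells under basal conditions with no added stimulus; test concentration not given here.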 Particulars: higher = more signal.
A further assay deals with Lefty1. Description: Lefty1 binders on small-molecule microarrays, primary screen, biochemical, small-molecule microarray, 635/667 nm fluorescence (AID 1139). Particulars: small-molecule microarray binding, fluorescence 635/667; higher = more signal.
The test system of assay [8] is wheat germ agglutinin (Triticum aestivum), Alexa647-labelled. Description: wheat germ agglutinin binders on compound microarrays, profiling panel, artefact control for SMM control-protein annotation, biochemical, small-molecule microarray, 635/667 nm fluorescence (AID 1140).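 Note: score merges 667 nm feature emission with signal to noise over triplicate slides.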 Particulars: WGA-A647 binding, 635 nm fluorescence, higher = more signal.
For assay [9], the target named is Luciferin 4-monooxygenase (Photinus pyralis) (UniProt P08659). Description: firefly luciferase enzyme inhibitors, primary screen, biochemical, luminescence, purified enzyme, 2006 set (AID 1141).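 Note: cell-free assay with purified firefly luciferase at 100 ng per well in PBS; test concentration not given here.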 Conditions: SteadyGlo luminescence, 30 min, higher = more signal, called active from +8 up or from −8 down.
For assay [10], the system named is Wnt5a (protein binding on small-molecule microarray). Nature of the assay: Wnt5a binders on small-molecule microarray, primary screen, biophysical, 635/667 nm fluorescence (AID 1142).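 Note: fluorescence read at 667 nm with signal to noise per printed feature.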 Particulars: 635 nm fluorescence, higher = more signal.
Assay [11] can be described thus: cell viability in Huh7 cells, primary screen, cytotoxicity control for HCV replication inhibitor project, CellTiter-Glo luminescence, basal, 48 h (AID 1143).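 Note: Huh7 hepatoma cells carrying a hepatitis C replication reporter with no stimulus; test concentration not given here.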 Conditions: Huh7 HCV replicon, higher = more signal, called active from +8 up or from −8 down.
Assay [12] can be described thus: P. aeruginosa biofilm formation inhibitors, primary screen, PAO1 strain, BacTiter-Glo luminescence, LB-PBS (AID 1144). Particulars: 12 h, higher = more signal.
Assay [13] is described as follows: CREB reporter modulators without forskolin, primary screen, cell-based, PC12, CRE-LacZ reporter, unstimulated (AID 1145). Conditions: no forskolin, luminescence, 4.5 h, higher = more signal, called active from +8 up or from −8 down.
A short description of assay [14]: CREB reporter modulators under forskolin, primary screen, cell-based, PC12, CRE-LacZ reporter, forskolin-stimulated (AID 1146).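 Note: PC12 cells with 6xCRE LacZ reporter stimulated by forskolin 10 µM; beta-galactosidase reporter signal reflecting CREB driven transcription.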 Particulars: luminescence, 4.5 h, higher = more signal, called active from +8 up or from −8 down.
Assay [15] concerns the target Streptavidin (Streptomyces avidinii) (UniProt P22629). Nature of the assay: streptavidin binders on small-molecule microarray, primary screen, artefact control for SMM compound annotation, biophysical, 635/667 nm fluorescence (AID 1147).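 Note: signal reflects streptavidin binding to arrayed compounds as a control protein.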 Conditions: streptavidin binding, higher = more signal.
A short description of assay [16]: small-molecule binders of probe aInhba, primary screen, biochemical, small-molecule microarray, 635/667 nm fluorescence (AID 1148).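 Note: score merges 667nm spot fluorescence with signal-to-noise for antibody binding to printed compounds.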 Particulars: higher = more signal.
Assay [17] has as its target Torsin-1A (Homo sapiens) (UniProt O14656). Nature of the assay: torsin A binders from cell lysate, primary screen, small-molecule microarray, wild-type, 635/667 nm (AID 1149). Particulars: COS7 hTOR1A-WT lysate, 635 nm fluorescence, higher = more signal.
Assay [18] shares this target. Nature of the assay: small-molecule binders of mutant TOR1A in lysate, primary screen, cell lysate, small-molecule microarray, COS7 lysate, 635/667 nm fluorescence (AID 1150).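 Note: score pools 667 nm emission and signal to noise measuring lysate protein binding.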 Conditions: COS7 hTOR1A mutant lysate, 635 nm fluorescence, higher = more signal.
For assay [19], the system named is Sonic hedgehog protein (Shh). Nature of the assay: small-molecule binders of Shh protein, primary screen, biochemical, small-molecule microarray, 635/667 nm fluorescence (AID 1151).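 Note: Shh protein binding to compounds spotted on small-molecule microarray slides; score combines spot fluorescence intensity with signal-to-noise across triplicate slides.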 Conditions: small-molecule microarray binding, 635 nm fluorescence; higher = more signal.

Activity calls are given as the source filed them. Unless noted, the rule behind the calls is not given here.

Sequence of Streptavidin (Streptomyces avidinii) (P22629 whole entry, looked up): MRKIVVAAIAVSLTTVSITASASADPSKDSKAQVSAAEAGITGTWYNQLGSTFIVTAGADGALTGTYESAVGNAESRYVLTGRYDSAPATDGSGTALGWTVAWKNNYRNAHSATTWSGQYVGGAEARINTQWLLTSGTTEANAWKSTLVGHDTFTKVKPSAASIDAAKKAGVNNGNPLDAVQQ
Sequence of Follistatin (Homo sapiens) (P19883 whole entry, looked up): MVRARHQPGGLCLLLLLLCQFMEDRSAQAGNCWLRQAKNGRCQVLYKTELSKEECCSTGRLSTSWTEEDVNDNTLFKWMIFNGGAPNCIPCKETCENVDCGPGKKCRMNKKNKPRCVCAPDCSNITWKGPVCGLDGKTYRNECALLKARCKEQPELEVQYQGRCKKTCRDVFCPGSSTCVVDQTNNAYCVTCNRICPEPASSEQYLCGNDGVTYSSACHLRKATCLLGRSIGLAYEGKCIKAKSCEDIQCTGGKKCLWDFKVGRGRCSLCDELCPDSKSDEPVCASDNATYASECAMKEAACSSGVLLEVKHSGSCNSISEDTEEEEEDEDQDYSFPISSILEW
Sequence of Focal adhesion kinase 1 (Homo sapiens) (Q05397 whole entry, looked up): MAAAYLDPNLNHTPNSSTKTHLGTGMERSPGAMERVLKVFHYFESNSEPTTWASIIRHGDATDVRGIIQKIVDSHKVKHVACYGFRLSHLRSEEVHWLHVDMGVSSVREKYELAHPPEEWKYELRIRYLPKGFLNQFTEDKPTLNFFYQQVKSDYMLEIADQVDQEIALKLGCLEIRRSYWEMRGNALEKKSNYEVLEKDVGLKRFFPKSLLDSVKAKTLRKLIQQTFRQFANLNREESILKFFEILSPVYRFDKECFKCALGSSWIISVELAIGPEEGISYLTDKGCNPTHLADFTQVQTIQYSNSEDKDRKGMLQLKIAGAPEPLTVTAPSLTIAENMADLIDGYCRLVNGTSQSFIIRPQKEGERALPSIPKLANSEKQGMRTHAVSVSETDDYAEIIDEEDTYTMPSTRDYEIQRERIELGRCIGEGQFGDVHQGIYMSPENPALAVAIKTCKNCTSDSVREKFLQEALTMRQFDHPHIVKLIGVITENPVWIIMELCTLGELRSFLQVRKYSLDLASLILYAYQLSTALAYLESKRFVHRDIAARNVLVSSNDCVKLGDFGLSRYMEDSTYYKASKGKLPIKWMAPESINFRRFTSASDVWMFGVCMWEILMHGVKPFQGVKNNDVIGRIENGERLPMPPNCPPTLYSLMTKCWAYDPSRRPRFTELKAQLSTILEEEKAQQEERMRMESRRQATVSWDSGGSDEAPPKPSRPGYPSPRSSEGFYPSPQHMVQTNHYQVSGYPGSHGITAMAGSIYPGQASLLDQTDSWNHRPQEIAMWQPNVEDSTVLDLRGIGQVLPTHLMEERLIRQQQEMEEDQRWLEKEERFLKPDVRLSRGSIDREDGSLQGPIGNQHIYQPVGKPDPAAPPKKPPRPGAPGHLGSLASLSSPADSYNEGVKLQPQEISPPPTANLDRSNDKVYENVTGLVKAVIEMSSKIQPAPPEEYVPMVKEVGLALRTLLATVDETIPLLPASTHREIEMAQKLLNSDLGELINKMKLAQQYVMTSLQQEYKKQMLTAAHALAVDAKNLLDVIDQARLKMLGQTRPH
Sequence of Fibroblast growth factor 2 (Homo sapiens) (P09038 whole entry, looked up): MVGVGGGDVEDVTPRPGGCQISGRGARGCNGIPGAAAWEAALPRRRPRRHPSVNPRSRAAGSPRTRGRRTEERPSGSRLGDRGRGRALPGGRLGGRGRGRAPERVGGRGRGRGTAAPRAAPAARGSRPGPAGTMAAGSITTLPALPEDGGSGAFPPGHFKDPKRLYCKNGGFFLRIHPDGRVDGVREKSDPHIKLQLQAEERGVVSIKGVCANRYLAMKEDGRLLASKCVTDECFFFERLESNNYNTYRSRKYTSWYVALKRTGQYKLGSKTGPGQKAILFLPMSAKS
Sequence of Luciferin 4-monooxygenase (Photinus pyralis) (P08659 whole entry, looked up): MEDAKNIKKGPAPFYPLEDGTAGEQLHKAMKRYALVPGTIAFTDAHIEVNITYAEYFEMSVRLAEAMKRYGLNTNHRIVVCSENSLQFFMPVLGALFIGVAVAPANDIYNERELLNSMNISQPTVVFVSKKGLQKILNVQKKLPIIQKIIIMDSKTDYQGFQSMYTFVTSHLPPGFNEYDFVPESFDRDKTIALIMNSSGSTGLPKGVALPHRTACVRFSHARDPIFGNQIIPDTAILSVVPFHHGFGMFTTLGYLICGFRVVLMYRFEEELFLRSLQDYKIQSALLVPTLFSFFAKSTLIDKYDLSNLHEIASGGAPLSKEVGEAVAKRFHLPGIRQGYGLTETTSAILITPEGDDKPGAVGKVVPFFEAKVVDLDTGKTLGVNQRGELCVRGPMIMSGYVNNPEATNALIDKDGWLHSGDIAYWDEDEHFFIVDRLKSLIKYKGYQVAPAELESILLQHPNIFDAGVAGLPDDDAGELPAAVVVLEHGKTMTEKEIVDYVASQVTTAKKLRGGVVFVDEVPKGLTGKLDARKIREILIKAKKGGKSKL
Sequence of Torsin-1A (Homo sapiens) (O14656 whole entry, looked up): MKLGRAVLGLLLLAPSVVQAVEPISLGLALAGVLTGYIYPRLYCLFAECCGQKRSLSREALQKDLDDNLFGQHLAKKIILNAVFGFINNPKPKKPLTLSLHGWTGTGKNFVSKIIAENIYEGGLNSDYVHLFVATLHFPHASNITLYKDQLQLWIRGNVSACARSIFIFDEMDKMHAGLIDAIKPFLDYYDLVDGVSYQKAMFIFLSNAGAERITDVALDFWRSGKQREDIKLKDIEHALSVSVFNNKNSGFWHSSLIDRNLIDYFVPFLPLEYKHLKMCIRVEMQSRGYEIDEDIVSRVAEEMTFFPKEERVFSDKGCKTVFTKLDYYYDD

For the compound `CC(C)(C)OC(=O)CC[C@@]1(C(N)=O)N=C(c2ccc(OCCCO)cc2)O[C@@H]1c1ccccc1N=[N+]=[N-]`, the composite z-score in [1] turned out to be 1.12; in assay [2], 0.886; in assay [3], 1.1; in assay [4], 1.06; in [5], 1.21; in [6], 1.12. For the same compound, the composite z-score in the assay with Lefty1 was 0.512; in assay [8], 0.884; in [10] it was 0.672; in assay [15] it was 1.12; in assay [16], -0.0695; with Torsin-1A (Homo sapiens) [17], 2.08. The composite z-score is 1.31 in the assay with Torsin-1A (Homo sapiens) [18] and -0.179 in assay [19]. For the same compound, the z-score in assay [7] was -0.04; in assay [9], -10.5 (active); in assay [11], -0.858 (inactive); in assay [12], 0.61 (inactive); in assay [13] it was 0.204 (inactive); in assay [14], -0.208 (inactive).
Take `C=CC[C@]1(C(=O)O)N=C(c2ccc(OCCCO)cc2)O[C@H]1c1ccccc1CN=[N+]=[N-]`: the composite z-score is 0.518 in assay [1]; -0.583 in assay [2]; 0.174 in assay [3]; -0.276 in [4]; 0.349 in assay [5]; -0.39 in assay [6]. Further, the composite z-score is -0.316 in the assay on Lefty1; 0.184 in assay [8]; 0.0194 in [10]; -0.0336 in assay [15]; -0.108 in [16]; 0.0499 in the assay with Torsin-1A (Homo sapiens) [17]. For the same compound, the composite z-score is 0.416 with Torsin-1A (Homo sapiens) [18] and -0.0799 in [19]. Also, the z-score was 0.00796 in assay [7]; -0.893 (inactive) in assay [9]; 0.101 (inactive) in assay [11]; 0.874 (inactive) in [12]; 0.274 (inactive) in assay [13]; -0.0119 (inactive) in assay [14].
In the case of `CC(C)NC(=O)[C@@H]1c2ccccc2C(=O)N(C2CCCCC2)[C@H]1c1ccc(CO)cc1`, the composite z-score in assay [1] turned out to be 2.71; in assay [2] it was 1.15; in assay [3] it was 0.517; in assay [4] it was 0.137; in assay [5] it was 0.449; in assay [6] it was 0.525. Further, the composite z-score in the assay with Lefty1 is -0.161; in assay [8], 0.577; in [10], 0.242; in [15], -0.148; in [16] it was 0.152; with Torsin-1A (Homo sapiens) [17] it was 0.13. In addition, the composite z-score in the assay with Torsin-1A (Homo sapiens) [18] is -0.28; in assay [19], 0.0045. For the same compound, the z-score in assay [7] is 0.483; in assay [9], 0.202 (inactive); in [11], -1.17 (inactive); in assay [12], 0.0353 (inactive); in assay [13], -0.529 (inactive); in assay [14] it was -0.579 (inactive).
Regarding `CCCC[C@@H]1C[C@H]1[C@@H](NC(=O)c1ccccc1)c1ccc(-c2ccccc2)cc1`, the composite z-score in [1] is 0.676; in assay [2], 0.818; in [3], -0.0867; in assay [4], 0.46; in assay [5], 0.203; in [6] it was -0.368. In addition, the composite z-score was -0.26 in the assay with Lefty1; 0.348 in [8]; -0.0558 in assay [10]; 0.301 in [15]; -0.0736 in [16]; -0.256 with Torsin-1A (Homo sapiens) [17]. The composite z-score was -0.0118 with Torsin-1A (Homo sapiens) [18] and -1.11 in assay [19]. Further, the z-score in [7] is -0.232; in assay [9], 0.0434 (inactive); in assay [11] it was -4.35 (inactive); in [12] it was 0.257 (inactive); in assay [13], 0.0075 (inactive); in [14], 0.31 (inactive).
Take `C#C[C@H](O[Si](C#CCCCCCC)(C(C)C)C(C)C)c1ccccc1`: the composite z-score in assay [1] was 0.272; in assay [2], 0.203; in assay [3] it was -0.308; in assay [4] it was -0.152; in [5] it was 0.481; in assay [6], -0.471. Besides, the composite z-score with Lefty1 is 0.605; in assay [8], -0.174; in [10], -0.348; in assay [15], -0.0246; in assay [16], -0.17; in the assay with Torsin-1A (Homo sapiens) [17] it was 0.236. For the same compound, the composite z-score in the assay with Torsin-1A (Homo sapiens) [18] is 0.0769; in assay [19], -0.102. Further, the z-score in [7] was -0.562; in [9], 1.25 (inactive); in assay [11], -0.0715 (inactive); in assay [12], 0.0625 (inactive); in assay [13], 0.353 (inactive); in [14] it was 0.262 (inactive).
